According to PubChem BioAssay (NCI):
Compounds without any hit were thinned out: in the full panel of roughly 83,000, 20% have a hit.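 Values shown are percent growth following 48 h exposure of cells in 96-well plates to a single concentration of compound; below 10 was considered active.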 Active and inactive are the calls of the source.

These compounds were tested on OVCAR-8 ovarian (assay: NCI-60 one-dose screen, 48 h (100 = growth as untreated, 0 = no growth, -100 = all killed)). Details: 10 µM unless noted.
Description: Growth inhibition of the OVCAR-8 human tumor cell line is measured as a screen for anti-cancer activity. Cells are grown in 96 well plates and exposed to the test compound for 48 hours. Compounds are tested at a single concentration, which is 10^-5 M for most compounds. The reported endpoint is percent growth (GI% or GIPRCNT), where numbers from 0 - 100% represent growth inhibition, and numbers from -100% - 0 represent cell death. For example, a value of 40 represents 60% growth inhibition. A value of 0 means no net growth occurred over the course of the experiment. A value of -40 indicates 40% of cells at the beginning of the experiment died by the end of the experiment. A value of -100 means all cells are dead at the end of the experiment.
NCI-60 Human Tumor Cell Lines Screen was performed using the standard one-dose NCI protocol, which is described in more detail at https://dtp.cancer.gov/discovery_development/nci-60/default.htm.
Compounds with GIPRCNT values below 10 were considered active. Activity score was based on GIPRCNT using the following formula: […]
Score is 0 for GIPRCNT values of 100 or above, 50 for GIPRCNT values of 0, and 100 for GIPRCNT values of -100.

| SMILES | growth |
| --- | --- |
| CC/C=C\C[C@H](O)C/C=C1/C(=O)C(Cl)=C[C@@H]1C/C=C\CCCC(=O)O | 10.9% (inactive) |
| COc1cc(-c2cc(/C=C3\CCCCC3=O)[nH]n2)cc(OC)c1OC | 102% (inactive) |
| Nc1cccc2c1CN(C1CCC(=O)NC1=O)C2=O (stereo not given) | 81.1% (inactive) |
| Cc1cccc(NC(=O)c2sc3nc4c(cc3c2N)CCCC4)c1 | 52.1% (inactive) |
| CCN1C(=O)N(CC)C2Nn3c(s/c(=C\c4cccc(F)c4)c3=O)=NC21 (stereo not given) | 77.4% (inactive) |
| CCC1CCc2nc3sc(C(=O)Nc4ccccc4C)c(N)c3cc2C1 (stereo not given) | 57.3% (inactive) |
| Nc1c(C(=O)Nc2ccccc2)sc2nc3c(cc12)CCC3 | 88.2% (inactive) |
| O=S(=O)(NCCCNc1cc(-c2cn(-c3ccccc3)nc2-c2cccc(O)c2)ccn1)c1ccc(Cl)cc1 | 20.4% (inactive) |
| O=S(=O)(NCCNc1nccc(-c2c(-c3ccccc3)nc3sccn23)n1)c1ccc(O)cc1 | 40.8% (inactive) |
| COc1cc(C2C=C(C)N=C3SC=CN32)cc(OC)c1OC (stereo not given) | 103% (inactive) |
| Clc1ccc2c(c1)NC1(CCSc3ccccc31)n1nccc1-2 (stereo not given) | 100% (inactive) |
| COc1cc(NC(=O)CSc2nc3ccc(C)cc3c(=O)n2-c2ccccc2)cc(OC)c1OC | 87.4% (inactive) |
| COc1cccc2cc(-c3cc4ccccc4[nH]3)c(=NC(=O)c3ccc(Cl)cc3)oc12 | 53.8% (inactive) |
| Cc1oc2nc[nH]c(=O)c2c1C(=O)/C=C/c1ccc(Cl)cc1 | 15.8% (inactive) |
| CN(C)C1CCC(NC2=CC(=O)C=CC2=O)CC1 (stereo not given) | 113% (inactive) |
| O=C(c1c[nH]c2ccccc12)C(Sc1nc2ccccc2c(=O)[nH]1)c1ccccc1 (stereo not given) | 93.3% (inactive) |
| CC1(C)OC2COC3(C(=O)O)OC(C)(C)OC3C2O1 (stereo not given) | 108% (inactive) |
| Cc1cc2c(c(=O)o1)C(c1ccc(OC(=O)N3CCOCC3)cc1)C(C#N)=C(N)O2 (stereo not given) | 104% (inactive) |
| COC(=O)CCCCCN=Cc1c(O)c(O)c(C(C)C)c2cc(C)c(-c3c(C)cc4c(C(C)C)c(O)c(O)c(C=NCCCCCC(=O)OC)c4c3O)c(O)c12 | 11.4% (inactive) |
| COC(=O)C(CC(=O)c1ccc(-c2ccccc2)cc1)c1ccccc1 (stereo not given) | 77.5% (inactive) |

| SMILES | growth |
| --- | --- |
| CC[C@H](C)[C@@H]1NC(=O)[C@H]([C@@H](C)O)NC(=O)C(Cc2ccccc2)NC(=O)[C@@H]2CCCN2C(=O)C(C(C)C)NC(=O)C(Cc2ccccc2)NC(=O)CNC(=O)[C@@H]2CCCN2C1=O (stereo not given in full) | 68.3% (inactive) |
| COc1ccc(OC)c(/C=C2\Oc3cc(OCCN4CCCC4)ccc3C2=O)c1 | 92% (inactive) |
| O=S=Nc1ccc([N+](=O)[O-])cc1 | 104% (inactive) |
| CCNC(=O)CCCCC(=O)c1c(C)[nH]c(/C=C2\N=C(c3ccc[nH]3)C=C2OC)c1C | -38.3% (active) |
| OCc1c(-c2ccccc2)nc2sccn12 | 67.5% (inactive) |
| Cc1ccc(S(=O)(=O)OC2COCOC2C(OS(=O)(=O)c2ccc(C)cc2)C2OCOCC2OS(=O)(=O)c2ccc(C)cc2)cc1 (stereo not given) | 103% (inactive) |
| Cc1nc(Nc2cccnc2)sc1C(=O)/C=C/c1ccc(Cl)cc1 | 14.9% (inactive) |
| CS(=O)(=O)N(c1cc(-c2ccc3ncnc(Nc4cccc(Cl)c4)c3c2)cnc1Cl)S(C)(=O)=O | 23.8% (inactive) |
| COc1cccc(/C=C2\SC(N3CCN(c4ccccn4)CC3)=NC2=O)c1 | 100% (inactive) |
| Oc1ccc(Cl)cc1-c1cc(-c2ccc(Cl)cc2)n[nH]1 | 72.5% (inactive) |
| O=S(=O)(NCCCNc1cc(-c2cn(-c3ccccc3)nc2-c2cccc(O)c2)ccn1)c1ccc(C(F)(F)F)cc1 | 53% (inactive) |
| Cc1cc(C)c(NC(=O)c2sc3nc4c(cc3c2N)CN(Cc2ccccc2)CC4)c(C)c1 | 46.6% (inactive) |
| O=C(c1ccncc1)N1N=C(c2ccc(Cl)cc2)CC1c1c[nH]c2ccccc12 (stereo not given) | 98.5% (inactive) |
| O=C(O)c1cccc([N+](=O)[O-])c1/C=C/c1ccccc1 | 115% (inactive) |
| CCN(Cc1ccc(CN(CC)C(=O)C(Cl)(Cl)Cl)cc1)C(=O)C(Cl)(Cl)Cl | 89.6% (inactive) |
| Cc1ccc(S(=O)(=O)NCCCNc2nccc(-c3c(-c4ccccc4)nc4sccn34)n2)cc1 | 37.9% (inactive) |
| CCN1C(=S)N(CC)C2Nn3c(s/c(=C4\C(=O)N(C)c5ccccc54)c3=O)=NC21 (stereo not given) | 54.5% (inactive) |
| C#CCN1C(=O)/C(=c2\sc3n(c2=O)NC2C(N=3)N(CC)C(=O)N2CC)c2ccccc21 (stereo not given) | 66.9% (inactive) |
| C=C1C(=O)O[C@H]2[C@H]1CC/C(COC(=O)NCc1cc(OC)c(OC)c(OC)c1)=C\CC[C@@]1(C)O[C@@H]21 | 43.9% (inactive) |
| O=[N+]([O-])c1cccc(-c2cc(-c3cc(Br)ccc3O)[nH]n2)c1 | 33.9% (inactive) |
